We go through 24 compounds from PubChem BioAssay (NCATS).

Molecules are shown by their SMILES. Several values for one entry are separate records, joined by “and”; a condition that tells them apart may be missing. Equal entries are not always repeated. Records with an inconclusive call do not appear. Some structures have more than one record in an assay (separate samples or runs), and their calls can disagree. A number with no mark means an inactive call. Activity calls are given as the source filed them. Calls come from the whole dose curve; as a rule, active = well fitted curve in the direction sought with a large enough effect; inconclusive = small, poorly fitted or top-dose-only effect, or another doubt; inactive = no such curve, though single readings can be large; an effect the other way counts as inactive or inconclusive. Where a SMILES comes first, the peptide text is derived from it. Bridges are numbered along the chain shown (N, C = ends). [ ]: non-standard residue; d: D form. The star is where a group is joined. X2 = CC[C@H](C)CCCCC(=O)*; Dab = NCC[C@H](N)C(=O)O

Assay [1] is described as follows: Drug repurposing screens with cells derived from glioblastoma tumor samples (AID 1345199). Note: nearly all actives have a fitted effect of over 40% in size. The conditions noted are these: GBM patient neurospheres viability, ATP luminescence, 48 h. In a few lines: (§1)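 Four patient lines of CD133+ GBM neurospheres were screened at several concentrations; hits were retested in those lines plus three slower-growing GBM lines, using 48-hour treatment and ATP-based viability.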

In assay [2] the test system is astro (control astrocytes). The assay is described as above. The conditions noted are these: viability, ATP luminescence, 48 h; series mostly up to 45.9 µM. The essentials:
as §1

Assay [3] is described as follows: qHTS assay to identify inhibitors of the type 1 interferon - major histocompatibility complex class I in skeletal muscle: Counter screen cell viability and HiBit confirmation (AID 1347412). For all read-outs here: nearly all actives have a fitted effect of over 60% in size. To be noted: iHSKM muscle cells + IFN-b, HiBiT or CellTiter-Glo, 24 h; for activity change, negative = inhibition: at 45.9 µM (top of the series). The essentials:
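Luminescence read-out: Nano-Glo HiBiT lytic signal from C-terminally HiBiT-tagged HLA-B in CRISPR-edited human myoblasts, plus CellTiter Glo ATP as viability counter screen. IFN-beta 4.0 ng/ml; 24 hrs treatment at 37 C, 5% CO2.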
(qHTS replaces the single test concentration by a dilution series.)

[4] abbreviates: at 45.9 µM (top of the series), tumour line B.
[5] abbreviates: at 45.9 µM (top of the series), tumour line D.
The mark [6] stands for this setting: at 46.1 µM (top of the series), tumour line C.
Where [7] appears, read: at 46 µM (top of the series), tumour line A.
% is set by controls: 0 for no effect and ±100 for the full control effect; potency is the fitted concentration of half-maximal effect.

On to `CCCC(=O)N1CCCN(c2nc(N)c3cc(OC)c(OC)cc3n2)CC1`, for which the activity, negative = cell killing in assay [1] (setting [4]) is -1.44%; in assay [1] (setting [5]), -2.77%; in assay [1] (setting [6]), 14.2%. In assay [1] (tumour line A), the Potency was 17.8 µM (active). The Potency result in assay [2] was “inactive”.

Take `CCC(=O)O`: the activity, negative = cell killing is 6.59% in assay [1] (setting [4]), -5.65% in assay [1] (setting [5]), -7.77% in assay [1] (setting [7]) and 7.14% in assay [1] (setting [6]). Further, the Potency entry in assay [2] was “inactive”.

For the compound `CCCOc1ccc2nc(NC(=O)OC)sc2c1`, in assay [1] (setting [6]), the activity, negative = cell killing is -26.8%. In addition, the Potency is 8.91 µM (active) in assay [1] (tumour line A), 10 µM (active) in assay [1] (tumour line D) and 6.31 µM (active) in assay [2].

On to `CCCCc1cc2c(=O)c(C(=O)OC)c[nH]c2cc1OCc1ccccc1`, for which the activity, negative = cell killing in assay [1] (setting [4]) was -16.1%; in assay [1] (setting [5]), -19.6%; in assay [1] (setting [6]) it was -7.65%. In addition, the Potency result in assay [2] is “inactive”.

Regarding `CN[C@@H]1CCc2[nH]c3ccc(C(N)=O)cc3c2C1`, the activity, negative = cell killing was -9.15% in assay [1] (setting [4]), -11.6% in assay [1] (setting [5]) and 28.3% in assay [1] (setting [6]). Moreover, the Potency result in assay [2] is “inactive”.

On to `COc1ccc(CCNCC(O)COc2cccc(C)c2)cc1OC` (configuration not stated), for which the activity, negative = cell killing in assay [1] (setting [4]) was -28.4%; in assay [1] (setting [6]) it was -25.3%. In assay [1] (tumour line A), the Potency was 11.2 µM (active). Further, the Potency result in assay [2] was “inactive”.

`CO[C@@H]1[C@@H](O[C@@H]2O[C@H](C)[C@@H](O[C@H]3C[C@@](C)(O)[C@@H](OC(=O)CC(C)C)[C@H](C)O3)[C@H](N(C)C)[C@H]2O)[C@@H](CC=O)C[C@@H](C)[C@@H](O)/C=C/C=C/C[C@@H](C)OC(=O)C[C@H]1O`: the activity, negative = cell killing is -21.1% in assay [1] (setting [5]); -11.8% and -30.6% in assay [1] (setting [6]). Further, the Potency in assay [1] (tumour line A) is 12.6 µM (active). Besides, in assay [2], the Potency entry is “inactive”.

Regarding `CC[C@H](C)CCCCC(=O)N[C@@H](CCN)C(=O)N[C@H](C(=O)N[C@@H](CCN)C(=O)N[C@H]1CCNC(=O)[C@H]([C@@H](C)O)NC(=O)[C@H](CCN)NC(=O)[C@H](CCN)NC(=O)[C@H](CC(C)C)NC(=O)[C@@H](CC(C)C)NC(=O)[C@H](CCN)NC1=O)[C@@H](C)O` (X2-[Dab]T[Dab][Dab][Dab][dL]L[Dab][Dab]T; lactam 4-C), the values for the activity, negative = cell killing in assay [1] (setting [4]), in assay [1] (setting [5]) and in assay [1] (setting [6]) were 6.46%, 12.6% and -10.4%, respectively. For the same compound, the Potency result in assay [2] is “inactive”.

For `CNC[C@@H]1CC[C@@H](N)[C@@H](O[C@H]2[C@H](O)[C@@H](O[C@H]3OC[C@](C)(O)[C@H](NC)[C@H]3O)[C@H](N)C[C@@H]2N)O1`, the activity, negative = cell killing in assay [1] (setting [4]) was -14.4%; in assay [1] (setting [5]) it was -20.8%; in assay [1] (setting [6]), 16.1%. Moreover, the Potency entry in assay [2] is “inactive”.

As to `C1CNCCN1`, the activity, negative = cell killing is -11% in assay [1] (setting [4]), -24.6% in assay [1] (setting [5]), -15.8% in assay [1] (setting [7]) and -0.46% in assay [1] (setting [6]). The Potency entry in assay [2] is “inactive”.

For `CN1CC(O)c2cc(N=NC(N)=O)c(O)cc21` (configuration not stated), the activity, negative = cell killing was -10.8% in assay [1] (setting [4]), -26.7% in assay [1] (setting [7]) and 26.2% in assay [1] (setting [6]). Moreover, in assay [2], the Potency entry was “inactive”.

As for `O=P(O)(O)OC(Cn1cncn1)(Cn1cncn1)c1ccc(F)cc1F`, the activity, negative = cell killing in assay [1] (setting [4]) was -3.57%; in assay [1] (setting [5]), -9.38%; in assay [1] (setting [6]) it was 14%. For the same compound, the Potency result in assay [2] was “inactive”.

As for `CCC(C)(C)OC(=O)N[C@@H](Cc1c[nH]c2ccccc12)C(=O)N[C@@H](CCSC)C(=O)N[C@@H](CC(=O)O)C(=O)N[C@@H](Cc1ccccc1)C(N)=O`, the activity, negative = cell killing in assay [1] (setting [4]) was -2.77%; in assay [1] (setting [5]) it was -10.3%; in assay [1] (setting [6]), -14.8%. The Potency entry in assay [2] was “inactive”.

On to `COc1ccc(CNc2nc(N(CCO)CCO)nc3c2ncn3C(C)C)cc1`, for which the Potency in assay [3] (HiBiT) was 5.57 µM (active). For the same compound, the activity change, negative = inhibition in assay [3] (Viability) was 13%.

As to `C[C@H](/C=C/[C@H](C)C(C)(C)O)[C@H]1CC[C@H]2/C(=C/C=C3C[C@@H](O)C[C@H](O)C3)CCC[C@]12C`, the Potency entry in assay [2] was “inactive”.

Take `CO[C@H]1C[C@H](O[C@H]2[C@H](C)O[C@@H](O[C@@H]3/C(C)=C/C[C@@H]4C[C@@H](C[C@]5(C=C[C@H](C)[C@@H](C6CCCCC6)O5)O4)OC(=O)[C@@H]4C=C(C)[C@@H](O)[C@H]5OC/C(=C\C=C\[C@@H]3C)[C@]54O)C[C@@H]2OC)O[C@@H](C)[C@@H]1O`: the Potency in assay [2] was 17.8 µM (active).

As to `N#Cc1ccnc(Nc2cc(C3CCN(C4COC4)CC3)cc(N3CCC(F)(F)C3)n2)c1`, the Potency in assay [3] (HiBiT) is 3.52 µM (active).

With `CCOc1ccc(N=C(C)Nc2ccc(OCC)cc2)cc1`, the values for the activity, negative = cell killing in assay [1] (setting [4]) and in assay [1] (setting [6]) were -12.2% and -2.07%, respectively. In assay [1] (tumour line A), the Potency was 11.2 µM (active). For the same compound, the Potency entry in assay [2] was “inactive”.

For the compound `c1cnc2cc3c(cc2n1)[C@@H]1CNC[C@H]3C1`, the activity, negative = cell killing in assay [1] (setting [4]) is 5.48%; in assay [1] (setting [5]) it was -17.8%; in assay [1] (setting [6]), -0.703%. In addition, the Potency entry in assay [2] is “inactive”.

Consider `O=C[C@H](O)[C@@H](O)[C@H](O)[C@H](O)CO`, for which the activity, negative = cell killing in assay [1] (setting [4]) was -4.49%; in assay [1] (setting [5]), -7.76%; in assay [1] (setting [6]) it was 7.35%. In assay [2], the Potency result is “inactive”.

`COC(=O)Nc1cc(Nc2cc(NC3CC3)c3ncc(C#N)n3n2)c(Cl)c(N2CCN(C)CC2)c1`: the results for the Potency in assay [3] (HiBiT) and in assay [3] (Viability) were 7.01 µM (active) and 17.6 µM (active), respectively.

Regarding `C=CS(=O)(=O)O`, the activity, negative = cell killing is -2.55% in assay [1] (setting [4]), -4.12% in assay [1] (setting [5]) and -10.9% in assay [1] (setting [6]). The Potency entry in assay [2] was “inactive”.

Take `Cc1ccc(/C(=C\CN2CCCC2)c2cccc(/C=C/C(=O)O)n2)cc1`: the activity, negative = cell killing in assay [1] (setting [6]) is -12.4%. For the same compound, the figures for the Potency in assay [1] (tumour line A) and in assay [2] were 35.5 µM (active) and 22.4 µM (active), respectively.

Consider `NC(=O)c1cnc(N[C@@H]2CCCC[C@@H]2N)nc1Nc1cccc(-n2nccn2)c1`, for which the activity change, negative = inhibition in assay [3] (Viability) is -17.1%.
